Compound activity: PubChem, The Scripps Research Institute Molecular Screening Center
Compounds with a hit are over-represented: about 2.3% of the library has one in this group of screens.
CHO-K1 Ca antag – counter-screen for M1 antagonists: effect in parental CHO-K1 cells. ATP-induced calcium, Fluo-8 fluorescence. inhibition, % at 3 µM. actives 0.6% (n = 360,000). AID 602250;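 active = inhibition above a per-plate cutoff, the plate's mean sample inhibition plus 3 SD, cut at about 24% in these data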;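 also: 0% = DMSO plus EC80 ATP and 100% = DMSO alone without ATP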
M1 PAM – human CHRM1 positive allosteric modulation; P11229; CHO-K1 hM1, Fluo-8 calcium fluorescence, ACh EC20; 0% = ACh EC20, 100% = maximal ACh; activation, % at 3 µM; actives 0.088% (n = 360,000); AID 588819; in the data active = activation above about 19%, passing the limit was not always enough
Target sequence (P11229 whole entry, looked up): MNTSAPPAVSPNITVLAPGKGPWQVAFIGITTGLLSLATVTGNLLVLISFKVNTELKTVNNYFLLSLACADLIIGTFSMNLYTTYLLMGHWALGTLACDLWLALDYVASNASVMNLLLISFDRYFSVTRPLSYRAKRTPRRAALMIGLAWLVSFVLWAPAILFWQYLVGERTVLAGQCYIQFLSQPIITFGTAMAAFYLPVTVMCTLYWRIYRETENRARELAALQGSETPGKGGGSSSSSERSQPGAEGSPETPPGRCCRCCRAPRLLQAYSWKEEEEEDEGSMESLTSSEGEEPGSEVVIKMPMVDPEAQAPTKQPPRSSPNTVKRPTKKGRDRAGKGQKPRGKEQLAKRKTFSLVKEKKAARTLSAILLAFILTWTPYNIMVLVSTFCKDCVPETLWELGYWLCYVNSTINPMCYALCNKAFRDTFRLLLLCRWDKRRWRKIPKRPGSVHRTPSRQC
CHO-K1 Ca ag – nonselective activator or artifact in parental CHO-K1 cells; actives 0.48% (n = 360,000); activation, % at 3 µM; AID 602248; Fluo-8 calcium fluorescence; scaled to maximal ATP response, vehicle zero; in the data active = activation above about 15%;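 also: untransfected CHO-K1 host cells lacking M1 receptor as counterscreen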
CHRM1 antagonist – blocks human M1 muscarinic receptor; P11229; CHO-K1 hM1, Fluo-8 calcium fluorescence, ACh EC80 antagonist; inhibition, % at 3 µM; actives 1.3% (n = 360,000);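 active = percent inhibition above its own plate's cutoff, namely the mean of that plate's compound wells plus 3 SD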;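 also: peak over basal fluorescence ratio during 140 s after agonist addition; 0% = ACh EC80 plus DMSO and 100% = DMSO alone without agonist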
M1 ag – human M1 muscarinic receptor agonism | actives 0.33% (n = 360,000) | P11229 | activation, % at 3 µM | CHO-K1 hM1, Fluo-8 calcium fluorescence, agonist mode; 0% DMSO, 100% acetylcholine EC100;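 active = activation above the run's mean compound activation plus 3 SD, cut at about 16% in these data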;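 also: peak over basal fluorescence ratio within a 140 s kinetic read after compound addition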
M1 PAM parental – nonselective activator or artifact in parental CHO-K1 calcium assay | ATP EC20, Fluo-8 calcium fluorescence; 0% at ATP EC20, 100% at ATP max | activation, % at 3 µM | actives 0.02% (n = 360,000) | AID 602247;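 active = activation above the run cutoff, the mean activation of all test compounds plus 3 SD, cut at about 40% in these data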;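 also: peak over basal fluorescence ratio in a 140 s read after ATP addition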
* hit, by the source's call.

SMILES | CHO-K1 Ca antag | M1 PAM | CHO-K1 Ca ag | CHRM1 antagonist | M1 ag | M1 PAM parental
CC(C)Cn1c(N)c(C(=O)COC(=O)CC23CC4CC(CC(C4)C2)C3)c(=O)n(C)c1=O | 16.0 | -3.0 | 0.0 | 32.7* | -1.2 | -3.1
Cc1ccc(N(C(=O)CNC(=O)c2ccco2)C(C(=O)NCC2CCCO2)c2ccccc2)cc1 (stereo not given) | -3.3 | 9.7 | 3.3 | -8.8 | -3.6 | 17.8
N=C1C(c2nc3ccccc3s2)=C(O)CN1c1ccccc1 | -19.8 | 4.9 | 1.0 | -0.7 | -4.8 | 27.8
Cn1c(CNC(=O)CCNC(=O)c2ccc(F)c(F)c2)cc(=O)n(C)c1=O | 2.6 | 11.3 | -0.2 | -19.6 | 1.2 | -6.1
Cc1onc(-c2c(Cl)cccc2Cl)c1NC(=O)N1CCSCC1 | 6.3 | 7.9 | 0.3 | -14.6 | -3.3 | -7.1
COc1cc(OC)cc(C(=O)N2CCN(C3CCC(C)CC3)CC2)c1 (stereo not given) | 0.3 | -20.3 | 0.2 | 31.5* | -8.1 | -10.9
CC[n+]1c(/C=C2\Sc3ccccc3N2C)ccc2cccc(C)c21 | 30.9* | -10.7 | 18.7* | 53.8* | 21.7* | 8.3
COc1cc(CN2C[C@@H](CO)O[C@@H](n3cnc4c(Nc5ccccc5)ncnc43)C2)cc(OC)c1OC | 33.4* | -20.0 | 5.4 | 32.9 | -0.5 | -15.4
O=C(CC1NCCc2ccccc21)Nc1ccc(Oc2ccccc2)cc1 (stereo not given) | -3.8 | 1.4 | 20.0* | 0.9 | -12.8 | 25.1
CCn1c(=O)cc(SCC(=O)Nc2ccc3c(c2)OCO3)c2ccccc21 | -14.6 | 6.6 | 1.8 | -5.2 | -6.1 | 10.6
COc1ccc2cc(C(=O)N/N=C/c3sc4ccccc4c3O)ccc2c1 | 8.7 | -9.8 | 9.4 | 15.3 | 32.7* | 12.8
CCCCCCn1c(=O)[nH]c2nc3cc(N)c(C)cc3nc2c1=O | 28.6* | -22.3 | 59.8* | 32.3* | 60.8* | -10.3
CCn1c(C)c(C(C)=O)c(NCc2ccccc2)nc1=S | 16.6 | -21.9 | -0.7 | 50.5* | -8.5 | -0.5
O=C(O)/C=C/C(=O)N(CC1CCCO1)C1CC(=O)N(c2c(Cl)cccc2Cl)C1=O (stereo not given) | -6.2 | 7.3 | 16.7* | -7.8 | -2.7 | 17.7
O=C(CN1CCCC1)N1c2ccccc2Sc2ccc(C(F)(F)F)cc21 | -14.9 | -19.2 | 0.8 | 99.2* | -5.5 | 14.2
Cn1cccc1/C=N/n1c(-c2ccco2)n[nH]c1=S | 7.7 | 1.4 | 1.0 | 4.0 | -5.3 | -3.4
CCC(=O)N(Cc1cc(=O)[nH]c2ccccc12)c1ccccc1C | 55.3* | 10.0 | -0.7 | -6.3 | -2.3 | -31.2
CC(C)(C#CCN1CCCCC1)OCCOC(c1ccccc1)c1ccccc1 | -10.0 | -26.0 | 0.4 | 98.9* | -9.2 | 8.0
CN(N=C(c1ccccc1)c1ccccc1)c1ccccc1 | -5.7 | 5.2 | 1.1 | -5.5 | 0.9 | 16.5
COc1ccc(CCNC(=O)CCC(=O)c2cccs2)cc1OC | 27.5* | -5.1 | -0.3 | 11.4 | -3.4 | -25.6
Cc1ccccc1C1c2[nH]c3ccccc3c2CCN1CCCn1cccn1 (stereo not given) | -14.7 | -23.4 | 1.1 | 90.7* | -6.8 | 22.5
CN1C(=O)c2cccc3c(Cl)ccc(c23)C1=O | -19.8 | -2.2 | -0.1 | -4.1 | -3.9 | 17.7
CCn1c(=O)cc(SCC(=O)Nc2cccnc2)c2ccccc21 | 24.6* | -9.8 | 1.1 | 14.8 | -2.0 | -9.2
COc1ccc2[nH]c(=O)c(CN(CCO)S(=O)(=O)c3c(C)ccc4nsnc34)cc2c1 | 28.9* | 0.7 | 1.2 | 3.5 | -1.2 | -8.3
CC(=O)Nc1ccc(/C(C)=N/Nc2nc(Nc3cccc4ccccc34)nc(N3CCOCC3)n2)cc1 | 10.2 | 2.9 | 12.5 | 10.8 | 18.0* | 10.9
SMILES | CHO-K1 Ca antag | M1 PAM | CHO-K1 Ca ag | CHRM1 antagonist | M1 ag | M1 PAM parental
CCOC(=O)c1cc(=O)c2ccc(OCC(=O)Nc3ccc(F)cc3)cc2o1 | -1.4 | 8.5 | 24.9* | -8.4 | 10.5 | 9.9
CCOCCCN1CC(=O)N2[C@@H](Cc3c([nH]c4ccccc34)C2(C)C)C1=O | 3.1 | 1.7 | 1.0 | -0.4 | -1.7 | 4.5
COC(=O)CCCCCCCCCC[N+]1(C)CCCCC1 | -2.8 | -27.0 | -0.4 | 63.5* | -14.1 | 16.2
COc1ccccc1OCCn1cc(C(=O)c2ccco2)c2ccccc21 | -3.7 | -6.2 | 19.7* | 20.1 | 4.2 | -7.3
Cc1nn(C2CCS(=O)(=O)C2)c(C)c1C=O (stereo not given) | -11.9 | 8.0 | 0.8 | -5.0 | -1.6 | -8.7
CC1=C(C(=O)OC2CCCCCC2)C(c2ccc(C)o2)C2=C(CCCC2=O)N1 (stereo not given) | 12.9 | 10.5 | 0.3 | -5.2 | 6.1 | -3.3
COC(=O)c1ccc(C(=O)OC)c(NC(=O)COC(=O)C23CC4CC(CC(O)(C4)C2)C3)c1 | 33.1* | -4.2 | 1.1 | -6.6 | -3.9 | -6.3
Cc1c(N=C(N)/N=C(\N)Nc2ccccc2)c(=O)n(-c2ccccc2)n1C | -2.1 | -27.2 | 0.1 | 66.8* | -11.8 | -6.5
COc1ccc(C(CC(=O)c2ccc(C)cc2)Nc2ccc([N+](=O)[O-])cc2)cc1 (stereo not given) | 14.2 | -7.1 | 15.4* | 8.8 | -8.5 | 17.6
COc1cccc(Nc2ncnc3ccc(Br)cc23)c1 | 0.9 | -3.7 | 0.3 | 0.4 | -5.6 | -12.2
CC(=O)c1cccc(Nc2nc3ccccc3n3cnnc23)c1 | -12.9 | 0.7 | 4.5 | -6.7 | -8.4 | -6.4
COc1ccc(S(=O)(=O)N2CCOCC2)cc1NC(=O)C1CCN(S(=O)(=O)c2ccc(Cl)cc2)CC1 | 2.0 | 5.3 | -0.2 | 0.3 | -4.6 | -4.4
O=C(O)c1ccc(S(=O)(=O)NC2CCCc3ccccc32)cc1 (stereo not given) | -10.5 | 4.0 | -0.1 | -5.5 | 0.3 | 9.4
COc1ccc(NC(=O)CN(C)C(=O)c2cc(-c3ccc(Cl)cc3)nc3ccccc23)cc1 | 7.6 | -4.5 | 8.3 | 19.9 | -4.0 | 3.5
O=S(=O)(NC1CCN(Cc2ccccc2)CC1)c1ccc2ccccc2c1 | -12.1 | -8.5 | 3.7 | 4.8 | -5.7 | 17.6
CCn1nc(C)c(Br)c1Nc1ccc(Br)cc1 | -6.4 | 2.7 | -0.2 | -2.0 | -3.9 | 10.3
CCCNC(=O)c1cc(C2CCCCN2C(=O)OCC(C)C)on1 (stereo not given) | 4.8 | -20.2 | -0.5 | 41.8* | -9.4 | -11.9
